Source: PubChem BioAssay (EPA / NIEHS)
Records with an inconclusive call do not appear. The source made the active and inactive calls. Rule for the calls, unless noted: active = hit-call score of the fitted dose curve at least 0.9, where 1 is the maximum; inconclusive = response in the unintended direction; inactive = score below 0.9.

Tests used:
[1] = molecular target: Thyroid hormone receptor alpha (Rattus norvegicus) + Thyroid hormone receptor beta (Rattus norvegicus) (UniProt P18113+P63059); experiment: TOX21_TR_LUC_GH3_Antagonist_Followup: Tox21 GH3 Thyroid Hormone Receptor Antagonism Luciferase Follow-Up Assay (AID 2283942)
How it was run: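 Antagonist mode: GH3 cells seeded 1,500/well, compounds at 15 concentrations (92 uM to 5nM final) plus T3 at 1.0 nM final, 24 h at 37C. Luciferase read with ONE-Glo after 30 min at room temperature.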

[2] = molecular target: THRA (gene 7067) (UniProt P10827); experiment: TOX21_TRA_COA_Antagonist_Followup_ratio: Tox21 Thyroid Hormone Receptor alpha Antagonism through Coactivator Recruitment Follow-Up Assay, Ratio (AID 2283953)
Sequence of THRA (gene 7067) (P10827 whole entry, looked up, the tested form may be a part): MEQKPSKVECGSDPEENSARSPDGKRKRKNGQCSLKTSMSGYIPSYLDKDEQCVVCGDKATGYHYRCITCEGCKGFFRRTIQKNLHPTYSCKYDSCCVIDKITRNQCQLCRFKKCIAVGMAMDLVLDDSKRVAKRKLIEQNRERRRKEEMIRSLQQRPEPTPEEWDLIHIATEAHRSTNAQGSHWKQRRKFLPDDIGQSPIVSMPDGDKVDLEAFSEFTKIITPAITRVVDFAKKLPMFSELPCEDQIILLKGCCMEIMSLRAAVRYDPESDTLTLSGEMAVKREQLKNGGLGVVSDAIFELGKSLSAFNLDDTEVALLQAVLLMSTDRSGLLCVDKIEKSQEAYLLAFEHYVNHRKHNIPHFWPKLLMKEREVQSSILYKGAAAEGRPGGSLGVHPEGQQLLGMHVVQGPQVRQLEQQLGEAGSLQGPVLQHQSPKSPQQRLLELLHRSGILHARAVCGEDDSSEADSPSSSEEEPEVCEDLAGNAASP
How it was run: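 520:495 nm emission ratio (excitation 340 nm) reports fluorescein-SRC-2 peptide recruitment to GST-TRα LBD by TR-FRET with Tb anti-GST antibody. Values were normalized to DMSO (0%) and T3 control wells (100%); loss of signal indicated antagonism.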

[3] = molecular target: THRB (gene 7068) (UniProt P10828); experiment: TOX21_TRB_BLA_Antagonist_Followup_ratio: Tox21 Thyroid Hormone Receptor beta Antagonism Beta-lactamase (BLA) Follow-Up Assay, Ratio (AID 2283958)
Sequence of THRB (gene 7068) (P10828 whole entry, looked up, the tested form may be a part): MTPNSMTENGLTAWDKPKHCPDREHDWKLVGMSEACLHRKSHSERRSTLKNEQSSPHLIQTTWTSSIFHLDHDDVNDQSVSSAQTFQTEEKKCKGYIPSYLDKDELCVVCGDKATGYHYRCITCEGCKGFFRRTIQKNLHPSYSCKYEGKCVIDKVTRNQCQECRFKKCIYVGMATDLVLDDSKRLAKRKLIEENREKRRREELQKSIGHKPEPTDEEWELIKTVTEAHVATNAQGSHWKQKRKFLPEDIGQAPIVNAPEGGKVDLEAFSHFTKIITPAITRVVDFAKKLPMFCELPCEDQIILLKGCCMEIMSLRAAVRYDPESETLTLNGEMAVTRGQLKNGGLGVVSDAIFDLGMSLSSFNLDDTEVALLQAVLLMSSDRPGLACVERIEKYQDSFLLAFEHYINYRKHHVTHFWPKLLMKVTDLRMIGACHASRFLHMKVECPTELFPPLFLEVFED
How it was run: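 HEK293T TRb-bla (GAL4 DBD + hTRβ LBD), 2% cs-FBS phenol red-free DMEM, 5 h attach; cpds 11-pt triplicate, 18 h 37C; CCF4-AM 2 h RT; 460/530 ratio vs DMSO; CellTiter-Glo viability same wells.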

[4] = TOX21_TRB_BLA_Antagonist_Followup_viability: Viability Assessment in the Tox21 Thyroid Hormone Receptor beta Antagonism Beta-lactamase (BLA) Follow-Up Assay (AID 2283961)
How it was run: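 Cytotoxicity is measured in parallel with the antagonist-mode TRβ beta-lactamase screen, using ATP-coupled luciferase luminescence. Engineered HEK293T cells are treated for 18 h with 11-point compound series in triplicate.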

[5] = molecular target: THRB (gene 7068) (UniProt P10828); experiment: TOX21_TRB_COA_Antagonist_Followup_ratio: Tox21 Thyroid Hormone Receptor beta Antagonism through Coactivator Recruitment Follow-Up Assay, Ratio (AID 2283967)
How it was run: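 Cell-free TR-FRET: GST-TRb LBD (5.0 nM) with fluorescein-SRC-2 peptide (200 nM) and Tb anti-GST antibody (2 nM), 0.10% BSA. 520:495 nm emission ratio normalized to DMSO (0%) and T3 (100%).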

[6] = TOX21_TR_RXR_BLA_Antagonist_Followup_viability: Viability Assessment in the Tox21 Thyroid Hormone Receptor beta Retinoid X Receptor alpha (RXRa) Antagonism Beta-lactamase (BLA) Follow-Up Assay (AID 2283979)
How it was run: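 RXRa-bla HEK293T cells (2,500/well, phenol red-free DMEM, 2% charcoal-stripped FBS) were attached 5 h, then exposed to compounds at 11 concentrations in triplicate for 16 h at 37C. Viability measured by CellTiter-Glo ATP luminescence, bidirectional fitting versus DMSO.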

[7] = molecular target: PGR (gene 5241) (UniProt P06401); experiment: TOX21_PR_BLA_Followup_Agonist_ratio: Tox21 HEK293 Progesterone Receptor (PR) Agonism Beta-lactamase Follow-Up Assay, Ratio (AID 2283933)
Sequence of PGR (gene 5241) (P06401 whole entry, looked up): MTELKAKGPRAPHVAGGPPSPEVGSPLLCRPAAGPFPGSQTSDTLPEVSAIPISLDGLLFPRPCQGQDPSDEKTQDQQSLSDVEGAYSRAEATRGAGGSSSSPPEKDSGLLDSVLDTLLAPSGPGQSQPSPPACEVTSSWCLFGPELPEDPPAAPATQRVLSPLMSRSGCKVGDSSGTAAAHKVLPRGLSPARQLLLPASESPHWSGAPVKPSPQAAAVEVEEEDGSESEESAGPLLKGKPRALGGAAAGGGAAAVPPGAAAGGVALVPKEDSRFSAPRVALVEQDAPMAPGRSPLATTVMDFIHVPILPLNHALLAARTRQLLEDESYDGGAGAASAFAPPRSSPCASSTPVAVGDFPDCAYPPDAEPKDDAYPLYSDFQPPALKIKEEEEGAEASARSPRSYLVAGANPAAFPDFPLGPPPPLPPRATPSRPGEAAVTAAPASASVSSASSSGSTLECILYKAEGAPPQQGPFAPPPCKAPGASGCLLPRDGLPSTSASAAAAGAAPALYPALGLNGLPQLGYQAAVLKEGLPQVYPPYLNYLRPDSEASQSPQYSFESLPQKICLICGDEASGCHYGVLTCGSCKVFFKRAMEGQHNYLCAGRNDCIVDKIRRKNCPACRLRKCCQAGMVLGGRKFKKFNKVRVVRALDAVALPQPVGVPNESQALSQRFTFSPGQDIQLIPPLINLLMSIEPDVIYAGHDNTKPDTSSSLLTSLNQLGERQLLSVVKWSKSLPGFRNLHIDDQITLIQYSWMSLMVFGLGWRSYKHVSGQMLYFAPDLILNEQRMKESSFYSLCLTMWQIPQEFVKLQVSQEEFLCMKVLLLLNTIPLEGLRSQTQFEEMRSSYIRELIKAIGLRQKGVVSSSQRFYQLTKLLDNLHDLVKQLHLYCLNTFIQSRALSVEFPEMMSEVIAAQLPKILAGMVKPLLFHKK
How it was run: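 HEK293T PR-UAS-bla, 2% CS-FBS; 6 hr preincubation, cpd/DMSO pinned, 16 hr 37C/5% CO2; LiveBLAzer B/G 2 hr RT; FRET ch2/ch1 ratio, agonist direction vs DMSO. Viability by CellTiter-Glo in same wells.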

[8] = molecular target: PGR (gene 5241) (UniProt P06401); experiment: TOX21_PR_BLA_Followup_Antagonist_ratio: Tox21 HEK293 Progesterone Receptor (PR) Antagonism Beta-lactamase Follow-Up Assay, Ratio (AID 2283934)
How it was run: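 HEK293T PR-UAS-bla, 2% CS-FBS; 6 hr plating, then cpd + R5020 (1 nM final), 16 hr 37C/5% CO2. B/G FRET substrate 2 h RT. Ratio ch2/ch1 vs DMSO; CellTiter-Glo viability multiplexed, autofluorescence checked.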

[9] = TOX21_PR_BLA_Followup_Agonist_viability: Viability Assessment in the Tox21 HEK293 Progesterone Receptor (PR) Agonism Beta-lactamase Follow-Up Assay (AID 2283935);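 note: signal loss means lower viability so actives are cytotoxic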
How it was run: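 HEK293T PR-UAS-bla, 3,000 cells/well, 2% CS-FBS; 6 hr pre-incubation; cpd in DMSO, 16 hr 37C; LiveBLAzer 2 hr RT, then CellTiter-Glo 30 min RT, luminescence. Decrease = lost viability.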

[10] = TOX21_PR_BLA_Followup_Antagonist_viability: Viability Assessment in the Tox21 HEK293 Progesterone Receptor (PR) Antagonism Beta-lactamase Follow-Up Assay (AID 2283936);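 note: hits lower the luminescence signal meaning cytotoxicity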
How it was run: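 PR-UAS-bla HEK293T cells (3,000/well, 2% charcoal-stripped FBS) given compound plus R5020 agonist, 16 h at 37C. CellTiter-Glo added after bla read, 30 min at room temperature; luminescence loss indicates cytotoxicity.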

[11] = molecular target: PGR (gene 5241) (UniProt P06401); experiment: TOX21_PR_LUC_Followup_Agonist: Tox21 HEK293 Progesterone Receptor (PR) Agonism Luciferase Follow-Up Assay (AID 2283937; active = hit-call score of the fitted dose curve at least 0.9, where 1 is the maximum; inactive = score below 0.9)
How it was run: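 Cells: HEK293-PR-A-luc, 3,000/well, 10% charcoal-stripped FBS assay medium. Compound added after 5 h; 16 h, 37C, 0% CO2. ONE-Glo luciferase, luminescence. Positive fit vs DMSO.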

[12] = molecular target: PGR (gene 5241) (UniProt P06401); experiment: TOX21_PR_LUC_Followup_Antagonist: Tox21 HEK293 Progesterone Receptor (PR) Antagonism Luciferase Follow-Up Assay (AID 2283938);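 note: curve fitted upward as signal gain over DMSO baseline despite antagonist label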
How it was run: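 A follow-up to the PR bla screen using HEK293-PR-A-luc cells, multiplexed with cell viability to flag cytotoxicity. Reporter luminescence after 16 h compound exposure was analysed relative to DMSO.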

[13] = TOX21_PR_LUC_Followup_Antagonist_viability: Viability Assessment in the Tox21 HEK293 Progesterone Receptor (PR) Antagonism Luciferase Follow-Up Assay (AID 2283940)
How it was run: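 Multiplexed viability counter-screen: after 5 days in charcoal-stripped-FBS medium, HEK293-PR-A-luc cells are plated, pinned with DMSO-dissolved compounds for 16 h at 37C, and ATP content is quantified luminescently via CellTiter-Glo.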

[14] = TOX21_PR_LUC_Followup_Agonist_viability: Viability Assessment in the Tox21 HEK293 Progesterone Receptor (PR) Agonism Luciferase Follow-Up Assay (AID 2283941);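 note: loss of signal means cytotoxicity so actives lower viability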
How it was run: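 Cells were kept 5 days in charcoal-stripped serum medium before plating HEK293-PR-A-luc at 3,000 cells/well. After 5 h they received DMSO-dissolved compound and incubated 16 h at 37C. Viability was taken from CellTiter-Glo ATP luminescence.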

Measured: AC50

C#C[C@]1(O)CC[C@H]2[C@@H]3CCC4=C(CCC(=O)C4)[C@H]3CC[C@@]21C
inactive: [1] | [2] | [3] | [4] | [5] | [6]

O=c1[nH]c(=O)n([C@H]2C[C@H](O)[C@@H](CO)O2)cc1C(F)(F)F
inactive: [1] | [3] | [4] | [6]

C[C@@H]1CC(=O)NN=C1c1ccc(NN=C(C#N)C#N)cc1
active: [8] 17.3 µM | [12] 3.22 µM
inactive: [7] | [9] | [10] | [11] | [13] | [14]

CCCCCCC[N+](CC)(CC)CCCCc1ccc(Cl)cc1
inactive: [1] | [2] | [3] | [5] | [6]

CCCC(=O)OCOC(=O)C1=C(C)NC(C)=C(C(=O)OC)C1c1cccc(Cl)c1Cl (centres undefined)
inactive: [7] | [8] | [9] | [10] | [11] | [12]

CC(=O)O[C@@H]1CC2C3CCc4cc(OC(=O)c5ccccc5)ccc4C3CCC2(C)[C@H]1OC(C)=O (some centres undefined)
inactive: [7] | [9] | [10] | [13] | [14]
active: [8] 5.65 µM | [11] 20.1 µM | [12] 1.05 µM

CCCC(=O)O[C@]1(C(=O)CO)CC[C@H]2[C@@H]3CCC4=CC(=O)CC[C@]4(C)[C@H]3[C@@H](O)C[C@@]21C
inactive: [9] | [12]

C/C=C(/C(=C/C)c1ccc(OC(C)=O)cc1)c1ccc(OC(C)=O)cc1
active: [8] 9.64 µM | [12] 14.7 µM
inactive: [7] | [9] | [10] | [11] | [13]

CCC(=O)Oc1ccc2c(c1)CC[C@@H]1[C@@H]2CC[C@@]2(C)[C@H]1C[C@@H](OC(=O)CC)[C@@H]2OC(=O)CC
inactive: [7] | [9] | [10] | [12] | [13] | [14]
active: [8] 2.81 µM | [11] 16.8 µM

C[C@]12CCC(=O)C=C1CC[C@H]1[C@@H]3CC[C@](O)(C(=O)CO)[C@@]3(C)C[C@H](O)[C@@]12F
inactive: [8] | [9] | [10] | [12] | [14]
